Source: PubChem BioAssay (Tox21)
Inconclusive results are not listed. A call without a number means that no potency is given here. The source made the active and inactive calls. The call rests on the fitted dose curve.

Test: Nuclear factor erythroid 2-related factor 2/antioxidant responsive element (Nrf2/ARE) small molecule agonists: luciferase reporter gene qHTS assay in human keratinocytes (AID 1919969); further: nearly all actives have a fitted effect of over 35% in size

SMILES	Potency
CCC(C)(c1ccc(O)cc1)c1ccc(O)cc1	inactive
ClC1=C(Cl)[C@]2(Cl)[C@@H]3[C@@H](Cl)[C@H]4O[C@H]4[C@@H]3C1(Cl)C2(Cl)Cl	inactive
Clc1ccc(Oc2ccccc2)cc1	inactive
CO/N=C(/C(=O)OC)c1ccccc1COc1ccccc1C	inactive
CCC(C)Br (stereo not given)	inactive
